Measured values reported in PMC7862700, “An all-to-all approach to the identification of sequence-specific readers for epigenetic DNA modifications on cytosine”.

Key:
Test in all cases: DAPPL (digital affinity profiling via proximity ligation, sequencing); 10 mM Tris-HCl pH 7.5, 50 mM NaCl, 1 mM DTT, 4% glycerol, room temperature, 30 min; GST-TFs on glutathione beads, 16-mer random dsDNA library, 0.1% formaldehyde crosslink after washing; high values mean tight binding
Details in all cases: protein: recombinant; tags: N-terminal GST; dsDNA, one strand shown
ERF = biological target: T1, ERF (Homo sapiens, UniProt P50548 1-548)
T1 sequence: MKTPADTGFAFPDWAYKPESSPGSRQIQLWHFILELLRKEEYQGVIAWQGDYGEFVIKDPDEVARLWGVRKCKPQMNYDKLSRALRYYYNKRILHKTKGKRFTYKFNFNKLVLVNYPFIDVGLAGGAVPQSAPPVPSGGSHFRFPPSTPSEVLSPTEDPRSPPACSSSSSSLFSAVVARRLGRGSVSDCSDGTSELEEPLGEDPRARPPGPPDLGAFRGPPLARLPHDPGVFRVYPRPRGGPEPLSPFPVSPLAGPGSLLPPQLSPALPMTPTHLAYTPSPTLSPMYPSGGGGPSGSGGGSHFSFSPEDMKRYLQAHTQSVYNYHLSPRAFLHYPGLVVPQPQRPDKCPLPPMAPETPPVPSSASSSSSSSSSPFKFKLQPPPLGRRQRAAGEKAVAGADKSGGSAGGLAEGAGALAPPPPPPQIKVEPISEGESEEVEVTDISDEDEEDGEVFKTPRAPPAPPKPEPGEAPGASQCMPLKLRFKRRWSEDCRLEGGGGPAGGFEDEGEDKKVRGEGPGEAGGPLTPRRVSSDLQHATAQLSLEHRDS
How it was run: (§1)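 Binding signal is given per hexamer as its read frequency for a factor divided by its frequency in the tag-only sample. GST-fused human transcription factors were expressed in yeast, captured on glutathione beads, barcoded with DNA and pooled with that sample, then incubated with 200 nmole of a 16-mer random double-stranded DNA library in Tris/NaCl/DTT/glycerol buffer for 30 min at room temperature. The pools were then washed, crosslinked, proximity-ligated, amplified by PCR and sequenced on an Illumina NextSeq500.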

ETV3L = biological target: T2, ETV3L (Homo sapiens, UniProt Q6ZN32 1-361)
T2 sequence: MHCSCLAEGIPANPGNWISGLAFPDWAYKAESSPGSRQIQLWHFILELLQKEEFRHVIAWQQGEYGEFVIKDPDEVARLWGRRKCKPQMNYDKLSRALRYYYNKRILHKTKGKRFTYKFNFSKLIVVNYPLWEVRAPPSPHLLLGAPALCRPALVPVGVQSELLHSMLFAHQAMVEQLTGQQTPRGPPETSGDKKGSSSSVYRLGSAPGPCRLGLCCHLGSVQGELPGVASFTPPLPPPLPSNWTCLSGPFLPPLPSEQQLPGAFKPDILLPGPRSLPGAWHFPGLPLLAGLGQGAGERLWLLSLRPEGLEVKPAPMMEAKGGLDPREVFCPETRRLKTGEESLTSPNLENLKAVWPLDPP
How it was run: as §1

ETS2 = biological target: T3, ETS2 (Homo sapiens, UniProt P15036 1-469)
T3 sequence: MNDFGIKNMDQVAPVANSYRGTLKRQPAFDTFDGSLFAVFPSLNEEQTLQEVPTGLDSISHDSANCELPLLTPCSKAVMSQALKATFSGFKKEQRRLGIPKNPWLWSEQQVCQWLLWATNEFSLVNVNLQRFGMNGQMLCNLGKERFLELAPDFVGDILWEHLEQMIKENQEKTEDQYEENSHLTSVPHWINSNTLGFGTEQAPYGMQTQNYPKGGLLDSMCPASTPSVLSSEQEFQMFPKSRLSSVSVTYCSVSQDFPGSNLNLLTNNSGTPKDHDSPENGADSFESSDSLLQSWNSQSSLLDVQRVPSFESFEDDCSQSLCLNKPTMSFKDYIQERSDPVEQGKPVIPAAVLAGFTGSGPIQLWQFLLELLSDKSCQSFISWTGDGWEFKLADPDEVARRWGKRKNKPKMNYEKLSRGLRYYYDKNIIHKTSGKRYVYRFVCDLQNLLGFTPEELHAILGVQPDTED
How it was run: as §1

SPDEF = biological target: T4, SPDEF (Homo sapiens, UniProt O95238 1-335)
T4 sequence: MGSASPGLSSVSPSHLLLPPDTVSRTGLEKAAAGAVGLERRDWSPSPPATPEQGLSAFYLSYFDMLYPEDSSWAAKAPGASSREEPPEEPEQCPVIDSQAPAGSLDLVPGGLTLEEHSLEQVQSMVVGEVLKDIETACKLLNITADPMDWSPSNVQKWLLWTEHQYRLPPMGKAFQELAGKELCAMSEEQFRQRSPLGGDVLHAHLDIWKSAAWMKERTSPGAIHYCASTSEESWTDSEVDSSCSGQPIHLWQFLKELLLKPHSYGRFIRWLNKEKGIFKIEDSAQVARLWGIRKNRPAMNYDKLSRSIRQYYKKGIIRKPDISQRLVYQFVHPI
How it was run: as §1

ETV7 = biological target: T5, ETV7 (Homo sapiens, UniProt Q9Y603 1-341)
T5 sequence: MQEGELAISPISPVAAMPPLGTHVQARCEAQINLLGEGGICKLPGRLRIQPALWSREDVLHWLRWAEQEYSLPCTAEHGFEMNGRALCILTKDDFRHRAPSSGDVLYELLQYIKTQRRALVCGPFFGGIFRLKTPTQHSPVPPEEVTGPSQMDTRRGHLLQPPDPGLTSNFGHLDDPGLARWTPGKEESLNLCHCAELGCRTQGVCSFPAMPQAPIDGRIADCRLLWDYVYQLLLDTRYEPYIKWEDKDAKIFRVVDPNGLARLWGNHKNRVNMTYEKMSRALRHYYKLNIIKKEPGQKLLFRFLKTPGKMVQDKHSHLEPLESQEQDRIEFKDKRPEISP
How it was run: as §1

ELF5 = biological target: T6, ELF5 (Homo sapiens, UniProt Q9UKW6-2 1-255)
T6 sequence: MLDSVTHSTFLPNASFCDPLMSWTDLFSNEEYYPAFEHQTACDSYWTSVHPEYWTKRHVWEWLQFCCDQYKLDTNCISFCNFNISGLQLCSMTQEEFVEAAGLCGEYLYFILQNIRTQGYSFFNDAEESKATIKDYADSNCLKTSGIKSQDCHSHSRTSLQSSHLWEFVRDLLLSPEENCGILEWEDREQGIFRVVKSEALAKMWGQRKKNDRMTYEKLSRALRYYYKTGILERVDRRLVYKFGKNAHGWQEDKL
How it was run: as §1

ETV3 = biological target: T7, ETV3 (Homo sapiens, UniProt P41162-2 1-143)
T7 sequence: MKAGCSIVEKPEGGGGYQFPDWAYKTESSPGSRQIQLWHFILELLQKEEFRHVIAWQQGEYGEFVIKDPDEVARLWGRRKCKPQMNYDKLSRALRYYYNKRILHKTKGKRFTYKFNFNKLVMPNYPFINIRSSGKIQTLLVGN
How it was run: as §1

ETV6 = ETV6 (Homo sapiens, UniProt P41212 1-452)
Chain of ETV6 (P41212 whole entry): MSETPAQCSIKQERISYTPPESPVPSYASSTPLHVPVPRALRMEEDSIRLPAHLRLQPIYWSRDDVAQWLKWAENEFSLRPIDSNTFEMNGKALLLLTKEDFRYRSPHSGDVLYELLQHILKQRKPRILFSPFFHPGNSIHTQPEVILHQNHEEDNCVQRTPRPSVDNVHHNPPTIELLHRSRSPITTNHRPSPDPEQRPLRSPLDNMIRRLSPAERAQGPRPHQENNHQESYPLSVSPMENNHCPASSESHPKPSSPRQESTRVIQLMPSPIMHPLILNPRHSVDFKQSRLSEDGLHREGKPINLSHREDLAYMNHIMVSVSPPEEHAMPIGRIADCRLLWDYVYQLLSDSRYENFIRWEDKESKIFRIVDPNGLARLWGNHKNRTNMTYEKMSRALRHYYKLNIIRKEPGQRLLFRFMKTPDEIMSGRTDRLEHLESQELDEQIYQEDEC
How it was run: as §1

Sequence	binding signal (ERF)	binding signal (ETV3L)	binding signal (ETS2)	binding signal (SPDEF)	binding signal (ETV7)	binding signal (ELF5)	binding signal (ETV3)	binding signal (ETV6)
TTTCTG	1.44 fold enrichment (6-mer frequency, TF over GST control)	1.29 fold enrichment (6-mer frequency, TF over GST control)	1.37 fold enrichment (6-mer frequency, TF over GST control)	1.46 fold enrichment (6-mer frequency, TF over GST control)	1.39 fold enrichment (6-mer frequency, TF over GST control)	1.42 fold enrichment (6-mer frequency, TF over GST control)	1.3 fold enrichment (6-mer frequency, TF over GST control)	1.46 fold enrichment (6-mer frequency, TF over GST control)
CGCTCA	1.2 fold enrichment (6-mer frequency, TF over GST control)	1.24 fold enrichment (6-mer frequency, TF over GST control)	1.14 fold enrichment (6-mer frequency, TF over GST control)	1.05 fold enrichment (6-mer frequency, TF over GST control)	1.09 fold enrichment (6-mer frequency, TF over GST control)	1.16 fold enrichment (6-mer frequency, TF over GST control)	1.07 fold enrichment (6-mer frequency, TF over GST control)	1.09 fold enrichment (6-mer frequency, TF over GST control)
GTCCTT	1.14 fold enrichment (6-mer frequency, TF over GST control)	1.29 fold enrichment (6-mer frequency, TF over GST control)	1.28 fold enrichment (6-mer frequency, TF over GST control)	1.29 fold enrichment (6-mer frequency, TF over GST control)	1.11 fold enrichment (6-mer frequency, TF over GST control)	1.43 fold enrichment (6-mer frequency, TF over GST control)	1.18 fold enrichment (6-mer frequency, TF over GST control)	1.26 fold enrichment (6-mer frequency, TF over GST control)
TAGCGG	1.1 fold enrichment (6-mer frequency, TF over GST control)	1.12 fold enrichment (6-mer frequency, TF over GST control)	1.13 fold enrichment (6-mer frequency, TF over GST control)	1.1 fold enrichment (6-mer frequency, TF over GST control)	1.12 fold enrichment (6-mer frequency, TF over GST control)	1.12 fold enrichment (6-mer frequency, TF over GST control)	1.09 fold enrichment (6-mer frequency, TF over GST control)	1.12 fold enrichment (6-mer frequency, TF over GST control)
ACCCCG	1.26 fold enrichment (6-mer frequency, TF over GST control)	1.33 fold enrichment (6-mer frequency, TF over GST control)	1.25 fold enrichment (6-mer frequency, TF over GST control)	1.15 fold enrichment (6-mer frequency, TF over GST control)	1.02 fold enrichment (6-mer frequency, TF over GST control)	1.21 fold enrichment (6-mer frequency, TF over GST control)	1.11 fold enrichment (6-mer frequency, TF over GST control)	1.16 fold enrichment (6-mer frequency, TF over GST control)
TCGCGC	1.12 fold enrichment (6-mer frequency, TF over GST control)	1.02 fold enrichment (6-mer frequency, TF over GST control)	1.12 fold enrichment (6-mer frequency, TF over GST control)	1.14 fold enrichment (6-mer frequency, TF over GST control)	1.23 fold enrichment (6-mer frequency, TF over GST control)	1.03 fold enrichment (6-mer frequency, TF over GST control)	–	–
CTTGAA	1.2 fold enrichment (6-mer frequency, TF over GST control)	1.11 fold enrichment (6-mer frequency, TF over GST control)	1.16 fold enrichment (6-mer frequency, TF over GST control)	1.13 fold enrichment (6-mer frequency, TF over GST control)	1.08 fold enrichment (6-mer frequency, TF over GST control)	1.15 fold enrichment (6-mer frequency, TF over GST control)	1.16 fold enrichment (6-mer frequency, TF over GST control)	1.07 fold enrichment (6-mer frequency, TF over GST control)
CCCATC	1.25 fold enrichment (6-mer frequency, TF over GST control)	1.15 fold enrichment (6-mer frequency, TF over GST control)	1.22 fold enrichment (6-mer frequency, TF over GST control)	1.07 fold enrichment (6-mer frequency, TF over GST control)	1.08 fold enrichment (6-mer frequency, TF over GST control)	1.21 fold enrichment (6-mer frequency, TF over GST control)	1.14 fold enrichment (6-mer frequency, TF over GST control)	1.1 fold enrichment (6-mer frequency, TF over GST control)
ACTCGA	1.33 fold enrichment (6-mer frequency, TF over GST control)	1.3 fold enrichment (6-mer frequency, TF over GST control)	1.33 fold enrichment (6-mer frequency, TF over GST control)	1.29 fold enrichment (6-mer frequency, TF over GST control)	1.28 fold enrichment (6-mer frequency, TF over GST control)	1.22 fold enrichment (6-mer frequency, TF over GST control)	1.27 fold enrichment (6-mer frequency, TF over GST control)	1.27 fold enrichment (6-mer frequency, TF over GST control)
GGAAGC	1.43 fold enrichment (6-mer frequency, TF over GST control)	1.5 fold enrichment (6-mer frequency, TF over GST control)	1.6 fold enrichment (6-mer frequency, TF over GST control)	1.55 fold enrichment (6-mer frequency, TF over GST control)	1.62 fold enrichment (6-mer frequency, TF over GST control)	1.95 fold enrichment (6-mer frequency, TF over GST control)	1.69 fold enrichment (6-mer frequency, TF over GST control)	1.92 fold enrichment (6-mer frequency, TF over GST control)
TGTTAC	1.3 fold enrichment (6-mer frequency, TF over GST control)	1.41 fold enrichment (6-mer frequency, TF over GST control)	1.39 fold enrichment (6-mer frequency, TF over GST control)	1.54 fold enrichment (6-mer frequency, TF over GST control)	1.42 fold enrichment (6-mer frequency, TF over GST control)	1.43 fold enrichment (6-mer frequency, TF over GST control)	1.44 fold enrichment (6-mer frequency, TF over GST control)	1.31 fold enrichment (6-mer frequency, TF over GST control)
TGTTCG	1.2 fold enrichment (6-mer frequency, TF over GST control)	1.01 fold enrichment (6-mer frequency, TF over GST control)	1.15 fold enrichment (6-mer frequency, TF over GST control)	1.03 fold enrichment (6-mer frequency, TF over GST control)	1.15 fold enrichment (6-mer frequency, TF over GST control)	1.03 fold enrichment (6-mer frequency, TF over GST control)	1.01 fold enrichment (6-mer frequency, TF over GST control)	–
CCAACA	1.05 fold enrichment (6-mer frequency, TF over GST control)	1.01 fold enrichment (6-mer frequency, TF over GST control)	1.03 fold enrichment (6-mer frequency, TF over GST control)	1.06 fold enrichment (6-mer frequency, TF over GST control)	1.05 fold enrichment (6-mer frequency, TF over GST control)	1.01 fold enrichment (6-mer frequency, TF over GST control)	1.1 fold enrichment (6-mer frequency, TF over GST control)	–
TTGGGT	1.27 fold enrichment (6-mer frequency, TF over GST control)	1.1 fold enrichment (6-mer frequency, TF over GST control)	1.03 fold enrichment (6-mer frequency, TF over GST control)	1.04 fold enrichment (6-mer frequency, TF over GST control)	1.08 fold enrichment (6-mer frequency, TF over GST control)	1.08 fold enrichment (6-mer frequency, TF over GST control)	–	–
AAAGTT	1.08 fold enrichment (6-mer frequency, TF over GST control)	1.13 fold enrichment (6-mer frequency, TF over GST control)	1.09 fold enrichment (6-mer frequency, TF over GST control)	1.01 fold enrichment (6-mer frequency, TF over GST control)	1.15 fold enrichment (6-mer frequency, TF over GST control)	1.08 fold enrichment (6-mer frequency, TF over GST control)	1.09 fold enrichment (6-mer frequency, TF over GST control)	1.06 fold enrichment (6-mer frequency, TF over GST control)
